Positions count from the first letter of the chain named.

The source of these data is PMC11006913.

Holding throughout (test): PBM; 200 nM protein, PBS
Common to all, as to conditions: dsDNA, one strand shown

For experiment [1], the target named is HOXB4 (Homo sapiens, UniProt P17483 148-234).
Experiment [2] has as its target T1, VENTX (Homo sapiens, UniProt O95231 78-163, R121Q).
T1 sequence: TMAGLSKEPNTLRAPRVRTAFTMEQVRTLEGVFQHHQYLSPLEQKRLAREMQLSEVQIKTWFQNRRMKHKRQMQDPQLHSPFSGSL

The target of experiment [3] is HOXB9 (Homo sapiens, UniProt P17482 171-250, T197M).
Experiment [4] deals with HOXA4 (Homo sapiens, UniProt Q00056 201-287, W262R).
The target of experiment [5] is HOXC9 (Homo sapiens, UniProt P31274 178-260, K195R).
The target in experiment [6] is T2, VENTX (Homo sapiens, UniProt O95231 78-163).
T2 sequence: T1 sequence with Q44R

Experiment [7] concerns the target HOXA7 (Homo sapiens, UniProt P31268 116-202).
Experiment [8] deals with HOXC10 (Homo sapiens, UniProt Q9NYD6 254-340).
The target in experiment [9] is T3, PAX4 (Homo sapiens, UniProt O43316 9-242, R200K).
T3 sequence: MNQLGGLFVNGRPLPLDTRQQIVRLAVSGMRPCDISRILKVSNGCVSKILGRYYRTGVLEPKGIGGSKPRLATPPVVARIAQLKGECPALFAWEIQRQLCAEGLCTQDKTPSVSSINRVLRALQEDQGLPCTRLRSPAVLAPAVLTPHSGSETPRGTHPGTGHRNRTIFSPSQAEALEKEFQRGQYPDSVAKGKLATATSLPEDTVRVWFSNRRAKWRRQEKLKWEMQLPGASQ

The target in experiment [10] is T4, VENTX (Homo sapiens, UniProt O95231 78-163, Y115F).
T4 sequence: T1 sequence with Y38F, Q44R

The target of experiment [11] is HOXB6 (Homo sapiens, UniProt P17509 132-218, K202E).
Experiment [12] has as its target HOXA2 (Homo sapiens, UniProt O43364 129-215, R185T).
Experiment [13] concerns the target HOXA4 (Homo sapiens, UniProt Q00056 201-287, R217L).
In experiment [14] the target is HOXB9 (Homo sapiens, UniProt P17482 171-250).
The target of experiment [15] is HOXB4 (Homo sapiens, UniProt P17483 148-234, V174I).
For experiment [16], the target named is HOXC9 (Homo sapiens, UniProt P31274 178-260).
The target of experiment [17] is HOXC9 (Homo sapiens, UniProt P31274 178-260, R193K).
Experiment [18] addresses HOXA2 (Homo sapiens, UniProt O43364 129-215, R185K).
The target in experiment [19] is HOXA4 (Homo sapiens, UniProt Q00056 201-287).
Experiment [20] has as its target HOXC10 (Homo sapiens, UniProt Q9NYD6 254-340, K271E).
Experiment [21] has as its target VAX1 (Homo sapiens, UniProt Q5SQQ9 86-172).
A further experiment deals with HOXD13 (Homo sapiens, UniProt P35453 263-343, T313A).
The target of experiment [22] is HOXB9 (Homo sapiens, UniProt P17482 171-250, R186Q).
Experiment [23] concerns the target HOXC9 (Homo sapiens, UniProt P31274 178-260, R222W).
Experiment [24] addresses VAX1 (Homo sapiens, UniProt Q5SQQ9 86-172, T142I).
In experiment [25] the target is HOXA2 (Homo sapiens, UniProt O43364 129-215, Y150S).
Experiment [26] deals with HOXA7 (Homo sapiens, UniProt P31268 116-202, W177C).
Experiment [27] concerns the target HOXA4 (Homo sapiens, UniProt Q00056 201-287, W262F).
In experiment [28] the target is HOXA2 (Homo sapiens, UniProt O43364 129-215).
Experiment [29] deals with VAX1 (Homo sapiens, UniProt Q5SQQ9 86-172, K157R).
Experiment [30] has as its target HOXB6 (Homo sapiens, UniProt P17509 132-218).
In experiment [31] the target is HESX1 (Homo sapiens, UniProt Q9UBX0 95-180, R165K).
Experiment [32] deals with HESX1 (Homo sapiens, UniProt Q9UBX0 95-180).
The target of experiment [33] is CRX (Homo sapiens, UniProt O43186 26-111).
The target of experiment [34] is T5, PAX4 (Homo sapiens, UniProt O43316 9-242).
T5 sequence: T3 sequence with K192R

Experiment [35] concerns the target CRX (Homo sapiens, UniProt O43186 26-111, E42D).
In experiment [36] the target is ALX3 (Homo sapiens, UniProt O95076 139-225, N203Q).
The target in experiment [37] is T6, PAX4 (Homo sapiens, UniProt O43316 9-242, R200Q).
T6 sequence: T3 sequence with K192Q

For experiment [38], the target named is T7, PAX4 (Homo sapiens, UniProt O43316 9-242, F177V).
T7 sequence: T3 sequence with F169V, K192R

In experiment [39] the target is ALX3 (Homo sapiens, UniProt O95076 139-225).
Experiment [40] deals with T8, PAX4 (Homo sapiens, UniProt O43316 9-242, F177Y).
T8 sequence: T3 sequence with F169Y, K192R

In experiment [41] the target is ALX3 (Homo sapiens, UniProt O95076 139-225, L168Q).
Experiment [42] deals with ALX3 (Homo sapiens, UniProt O95076 139-225, L168V).
Experiment [43] addresses T9, PAX4 (Homo sapiens, UniProt O43316 9-242, R227W).
T9 sequence: T3 sequence with K192R, R219W

The target of experiment [44] is CRX (Homo sapiens, UniProt O43186 26-111, R41L).
Experiment [45] concerns the target ALX3 (Homo sapiens, UniProt O95076 139-225, N203S).

Chain of VAX1 (Homo sapiens, UniProt Q5SQQ9 86-172) (Q5SQQ9 86-172): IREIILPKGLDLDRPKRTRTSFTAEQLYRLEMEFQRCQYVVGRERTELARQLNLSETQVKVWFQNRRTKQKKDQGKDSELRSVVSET
Chain of VAX1 (Homo sapiens, UniProt Q5SQQ9 86-172, T142I) (Q5SQQ9 86-172 T142I): as the sequence (Q5SQQ9 86-172) above, with T57I counted along it
Chain of VAX1 (Homo sapiens, UniProt Q5SQQ9 86-172, K157R) (Q5SQQ9 86-172 K157R): as the sequence (Q5SQQ9 86-172) above, with K72R counted along it
Chain of HOXC9 (Homo sapiens, UniProt P31274 178-260, R222W) (P31274 178-260 R222W): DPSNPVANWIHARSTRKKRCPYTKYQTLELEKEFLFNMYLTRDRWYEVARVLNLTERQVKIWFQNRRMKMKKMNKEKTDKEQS
Chain of HOXC9 (Homo sapiens, UniProt P31274 178-260, R193K) (P31274 178-260 R193K): as the sequence (P31274 178-260 R222W) above, with R16K, W45R counted along it
Chain of HOXC9 (Homo sapiens, UniProt P31274 178-260, K195R) (P31274 178-260 K195R): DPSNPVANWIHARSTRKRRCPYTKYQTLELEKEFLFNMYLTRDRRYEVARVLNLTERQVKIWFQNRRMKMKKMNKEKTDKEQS
Chain of HOXC9 (Homo sapiens, UniProt P31274 178-260) (P31274 178-260): as the sequence (P31274 178-260 R222W) above, with W45R counted along it
Chain of HOXB4 (Homo sapiens, UniProt P17483 148-234) (P17483 148-234): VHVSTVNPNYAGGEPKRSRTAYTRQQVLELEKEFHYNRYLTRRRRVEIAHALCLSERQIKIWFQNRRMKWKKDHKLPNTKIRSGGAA
Chain of HOXB4 (Homo sapiens, UniProt P17483 148-234, V174I) (P17483 148-234 V174I): as the sequence (P17483 148-234) above, with V27I counted along it
Chain of CRX (Homo sapiens, UniProt O43186 26-111, R41L) (O43186 26-111 R41L): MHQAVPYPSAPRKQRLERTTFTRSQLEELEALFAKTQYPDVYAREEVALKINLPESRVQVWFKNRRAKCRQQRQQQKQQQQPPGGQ
Chain of HOXA2 (Homo sapiens, UniProt O43364 129-215, Y150S) (O43364 129-215 Y150S): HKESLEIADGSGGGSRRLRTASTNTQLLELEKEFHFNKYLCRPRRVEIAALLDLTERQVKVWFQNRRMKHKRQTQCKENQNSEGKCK
Chain of HOXA4 (Homo sapiens, UniProt Q00056 201-287, R217L) (Q00056 201-287 R217L): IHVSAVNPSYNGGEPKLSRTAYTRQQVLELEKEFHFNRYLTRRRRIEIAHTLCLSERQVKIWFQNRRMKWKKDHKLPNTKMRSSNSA
Chain of HOXA2 (Homo sapiens, UniProt O43364 129-215) (O43364 129-215): as the sequence (O43364 129-215 Y150S) above, with S22Y counted along it
Chain of ALX3 (Homo sapiens, UniProt O95076 139-225, L168Q) (O95076 139-225 L168Q): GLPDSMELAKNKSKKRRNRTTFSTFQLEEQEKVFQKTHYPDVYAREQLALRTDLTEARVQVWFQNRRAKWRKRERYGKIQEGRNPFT
Chain of HOXA7 (Homo sapiens, UniProt P31268 116-202, W177C) (P31268 116-202 W177C): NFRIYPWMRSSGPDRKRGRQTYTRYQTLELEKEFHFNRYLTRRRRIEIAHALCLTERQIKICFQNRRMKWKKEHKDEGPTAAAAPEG
Chain of HOXA4 (Homo sapiens, UniProt Q00056 201-287, W262R) (Q00056 201-287 W262R): as the sequence (Q00056 201-287 R217L) above, with L17R, W62R counted along it
Chain of HOXA4 (Homo sapiens, UniProt Q00056 201-287, W262F) (Q00056 201-287 W262F): as the sequence (Q00056 201-287 R217L) above, with L17R, W62F counted along it
Chain of HESX1 (Homo sapiens, UniProt Q9UBX0 95-180, R165K) (Q9UBX0 95-180 R165K): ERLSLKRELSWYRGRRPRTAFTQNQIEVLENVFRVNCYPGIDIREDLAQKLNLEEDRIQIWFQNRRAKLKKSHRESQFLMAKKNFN
Chain of ALX3 (Homo sapiens, UniProt O95076 139-225, L168V) (O95076 139-225 L168V): as the sequence (O95076 139-225 L168Q) above, with Q30V counted along it
Chain of HOXA2 (Homo sapiens, UniProt O43364 129-215, R185K) (O43364 129-215 R185K): as the sequence (O43364 129-215 Y150S) above, with S22Y, R57K counted along it
Chain of HOXB9 (Homo sapiens, UniProt P17482 171-250, T197M) (P17482 171-250 T197M): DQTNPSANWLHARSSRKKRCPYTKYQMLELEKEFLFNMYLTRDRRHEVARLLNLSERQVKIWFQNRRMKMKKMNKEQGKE
Chain of ALX3 (Homo sapiens, UniProt O95076 139-225) (O95076 139-225): as the sequence (O95076 139-225 L168Q) above, with Q30L counted along it
Chain of HOXB6 (Homo sapiens, UniProt P17509 132-218, K202E) (P17509 132-218 K202E): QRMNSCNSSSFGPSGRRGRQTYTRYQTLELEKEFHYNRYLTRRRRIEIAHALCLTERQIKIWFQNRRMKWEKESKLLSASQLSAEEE
Chain of HOXD13 (P35453 263-343 T313A): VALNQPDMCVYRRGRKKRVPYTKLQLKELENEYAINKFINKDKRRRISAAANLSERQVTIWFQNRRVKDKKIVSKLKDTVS
Chain of HOXC10 (Homo sapiens, UniProt Q9NYD6 254-340, K271E) (Q9NYD6 254-340 K271E): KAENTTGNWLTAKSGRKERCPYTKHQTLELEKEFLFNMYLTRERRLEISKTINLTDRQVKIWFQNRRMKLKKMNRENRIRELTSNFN
Chain of HOXB9 (Homo sapiens, UniProt P17482 171-250, R186Q) (P17482 171-250 R186Q): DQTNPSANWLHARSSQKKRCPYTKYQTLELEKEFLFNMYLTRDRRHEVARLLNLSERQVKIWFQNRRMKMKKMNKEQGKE
Chain of HOXA2 (Homo sapiens, UniProt O43364 129-215, R185T) (O43364 129-215 R185T): as the sequence (O43364 129-215 Y150S) above, with S22Y, R57T counted along it
Chain of HOXB6 (Homo sapiens, UniProt P17509 132-218) (P17509 132-218): as the sequence (P17509 132-218 K202E) above, with E71K counted along it
Chain of HOXA4 (Homo sapiens, UniProt Q00056 201-287) (Q00056 201-287): as the sequence (Q00056 201-287 R217L) above, with L17R counted along it
Chain of HESX1 (Homo sapiens, UniProt Q9UBX0 95-180) (Q9UBX0 95-180): as the sequence (Q9UBX0 95-180 R165K) above, with K71R counted along it
Chain of CRX (Homo sapiens, UniProt O43186 26-111, E42D) (O43186 26-111 E42D): as the sequence (O43186 26-111 R41L) above, with L16R, E17D counted along it
Chain of ALX3 (Homo sapiens, UniProt O95076 139-225, N203Q) (O95076 139-225 N203Q): as the sequence (O95076 139-225 L168Q) above, with Q30L, N65Q counted along it
Chain of HOXC10 (Homo sapiens, UniProt Q9NYD6 254-340) (Q9NYD6 254-340): as the sequence (Q9NYD6 254-340 K271E) above, with E18K counted along it
Chain of ALX3 (Homo sapiens, UniProt O95076 139-225, N203S) (O95076 139-225 N203S): as the sequence (O95076 139-225 L168Q) above, with Q30L, N65S counted along it
Chain of CRX (Homo sapiens, UniProt O43186 26-111) (O43186 26-111): as the sequence (O43186 26-111 R41L) above, with L16R counted along it
Chain of HOXA7 (Homo sapiens, UniProt P31268 116-202) (P31268 116-202): as the sequence (P31268 116-202 W177C) above, with C62W counted along it
Chain of HOXB9 (Homo sapiens, UniProt P17482 171-250) (P17482 171-250): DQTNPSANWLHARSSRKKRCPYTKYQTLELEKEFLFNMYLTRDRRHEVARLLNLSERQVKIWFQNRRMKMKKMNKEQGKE

For ATTAATGG, the binding signal with HOXB4 [1] was 13.4 upbm affinity estimate (log intensity, higher = more binding, comparable within an allelic series); in the experiment with VENTX [2] it was 12.2 upbm affinity estimate (log intensity, higher = more binding, comparable within an allelic series); in the experiment with HOXB9 [3], 10.3 upbm affinity estimate (log intensity, higher = more binding, comparable within an allelic series); in the experiment with HOXA4 [4], 10.7 upbm affinity estimate (log intensity, higher = more binding, comparable within an allelic series); in the experiment with HOXC9 [5], 12.9 upbm affinity estimate (log intensity, higher = more binding, comparable within an allelic series); with VENTX [6] it was 12.7 upbm affinity estimate (log intensity, higher = more binding, comparable within an allelic series). Besides, the binding signal was 12 upbm affinity estimate (log intensity, higher = more binding, comparable within an allelic series) with HOXA7 [7]; 12.4 upbm affinity estimate (log intensity, higher = more binding, comparable within an allelic series) with HOXC10 [8]; 11.7 upbm affinity estimate (log intensity, higher = more binding, comparable within an allelic series) in the experiment with PAX4 [9]; 11.8 upbm affinity estimate (log intensity, higher = more binding, comparable within an allelic series) with VENTX [10]; 10.2 upbm affinity estimate (log intensity, higher = more binding, comparable within an allelic series) with HOXB6 [11]; 12.6 upbm affinity estimate (log intensity, higher = more binding, comparable within an allelic series) with HOXA2 [12]. Further, the binding signal in the experiment with HOXA4 [13] was 12.2 upbm affinity estimate (log intensity, higher = more binding, comparable within an allelic series); in the experiment with HOXB9 [14] it was 12.3 upbm affinity estimate (log intensity, higher = more binding, comparable within an allelic series); in the experiment with HOXB4 [15], 14.1 upbm affinity estimate (log intensity, higher = more binding, comparable within an allelic series); in the experiment with HOXC9 [16] it was 12.9 upbm affinity estimate (log intensity, higher = more binding, comparable within an allelic series); with HOXC9 [17], 12.9 upbm affinity estimate (log intensity, higher = more binding, comparable within an allelic series); with HOXA2 [18] it was 13.4 upbm affinity estimate (log intensity, higher = more binding, comparable within an allelic series). For the same sequence, the binding signal is 13.9 upbm affinity estimate (log intensity, higher = more binding, comparable within an allelic series) with HOXA4 [19]; 12.2 upbm affinity estimate (log intensity, higher = more binding, comparable within an allelic series) with HOXC10 [20]; 13 upbm affinity estimate (log intensity, higher = more binding, comparable within an allelic series) with VAX1 [21]; 11.6 upbm affinity estimate (log intensity, higher = more binding, comparable within an allelic series) in the experiment with HOXD13; 12 upbm affinity estimate (log intensity, higher = more binding, comparable within an allelic series) in the experiment with HOXB9 [22]; 11.2 upbm affinity estimate (log intensity, higher = more binding, comparable within an allelic series) in the experiment with HOXC9 [23]. The binding signal with VAX1 [24] was 12.6 upbm affinity estimate (log intensity, higher = more binding, comparable within an allelic series); with HOXA2 [25], 11.1 upbm affinity estimate (log intensity, higher = more binding, comparable within an allelic series); in the experiment with HOXA7 [26] it was 8.96 upbm affinity estimate (log intensity, higher = more binding, comparable within an allelic series); in the experiment with HOXA4 [27], 11.6 upbm affinity estimate (log intensity, higher = more binding, comparable within an allelic series); with HOXA2 [28], 12.3 upbm affinity estimate (log intensity, higher = more binding, comparable within an allelic series); in the experiment with VAX1 [29], 12.5 upbm affinity estimate (log intensity, higher = more binding, comparable within an allelic series). Besides, the binding signal in the experiment with HOXB6 [30] was 12.4 upbm affinity estimate (log intensity, higher = more binding, comparable within an allelic series).
As to CATAATAC, the binding signal is 7.93 upbm affinity estimate (log intensity, higher = more binding, comparable within an allelic series) with HESX1 [31]; 8.07 upbm affinity estimate (log intensity, higher = more binding, comparable within an allelic series) in the experiment with HESX1 [32]; 10.4 upbm affinity estimate (log intensity, higher = more binding, comparable within an allelic series) with VAX1 [21]; 10 upbm affinity estimate (log intensity, higher = more binding, comparable within an allelic series) with VAX1 [24]; 10.1 upbm affinity estimate (log intensity, higher = more binding, comparable within an allelic series) in the experiment with VAX1 [29].
In the case of CGAGGGTC, the binding signal with HOXB4 [1] is 7.67 upbm affinity estimate (log intensity, higher = more binding, comparable within an allelic series); in the experiment with CRX [33], 8.26 upbm affinity estimate (log intensity, higher = more binding, comparable within an allelic series); with HOXC9 [5] it was 9.55 upbm affinity estimate (log intensity, higher = more binding, comparable within an allelic series); in the experiment with PAX4 [9], 8.99 upbm affinity estimate (log intensity, higher = more binding, comparable within an allelic series); in the experiment with PAX4 [34], 9.09 upbm affinity estimate (log intensity, higher = more binding, comparable within an allelic series); in the experiment with HOXB4 [15], 7.5 upbm affinity estimate (log intensity, higher = more binding, comparable within an allelic series). For the same sequence, the binding signal is 8.34 upbm affinity estimate (log intensity, higher = more binding, comparable within an allelic series) in the experiment with CRX [35]; 9.61 upbm affinity estimate (log intensity, higher = more binding, comparable within an allelic series) with HOXC9 [16]; 7.7 upbm affinity estimate (log intensity, higher = more binding, comparable within an allelic series) in the experiment with ALX3 [36]; 9.19 upbm affinity estimate (log intensity, higher = more binding, comparable within an allelic series) with PAX4 [37]; 9.61 upbm affinity estimate (log intensity, higher = more binding, comparable within an allelic series) with HOXC9 [17]; 9.25 upbm affinity estimate (log intensity, higher = more binding, comparable within an allelic series) with PAX4 [38]. Moreover, the binding signal in the experiment with ALX3 [39] is 7.59 upbm affinity estimate (log intensity, higher = more binding, comparable within an allelic series); with PAX4 [40] it was 9.23 upbm affinity estimate (log intensity, higher = more binding, comparable within an allelic series); in the experiment with VAX1 [21], 6.87 upbm affinity estimate (log intensity, higher = more binding, comparable within an allelic series); with ALX3 [41] it was 7.67 upbm affinity estimate (log intensity, higher = more binding, comparable within an allelic series); with HOXC9 [23], 9.69 upbm affinity estimate (log intensity, higher = more binding, comparable within an allelic series); with ALX3 [42] it was 7.68 upbm affinity estimate (log intensity, higher = more binding, comparable within an allelic series). Also, the binding signal with VAX1 [24] was 7 upbm affinity estimate (log intensity, higher = more binding, comparable within an allelic series); with PAX4 [43], 9.33 upbm affinity estimate (log intensity, higher = more binding, comparable within an allelic series); in the experiment with CRX [44] it was 8.26 upbm affinity estimate (log intensity, higher = more binding, comparable within an allelic series); with ALX3 [45], 7.71 upbm affinity estimate (log intensity, higher = more binding, comparable within an allelic series); in the experiment with VAX1 [29], 7.08 upbm affinity estimate (log intensity, higher = more binding, comparable within an allelic series).
